From PubChem BioAssay (NCI) come the findings set out here.

The panel holds about 83,000 compounds, 20% with a hit somewhere; the sample as a whole holds those more often.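 Single-dose data. Exposure time 48 hours. Values below 10 considered active.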 The source made the active and inactive calls.

The assay relates to SR leukemia. Kind of assay: NCI-60 one-dose screen, 48 h (100 = growth as untreated, 0 = no growth, -100 = all killed). The conditions noted are these: 10 µM unless noted. As to the method:
Growth inhibition of the SR human tumor cell line is measured as a screen for anti-cancer activity. Cells are grown in 96 well plates and exposed to the test compound for 48 hours. Compounds are tested at a single concentration, which is 10^-5 M for most compounds. The reported endpoint is percent growth (GI% or GIPRCNT), where numbers from 0 - 100% represent growth inhibition, and numbers from -100% - 0 represent cell death. For example, a value of 40 represents 60% growth inhibition. A value of 0 means no net growth occurred over the course of the experiment. A value of -40 indicates 40% of cells at the beginning of the experiment died by the end of the experiment. A value of -100 means all cells are dead at the end of the experiment.
NCI-60 Human Tumor Cell Lines Screen was performed using the standard one-dose NCI protocol, which is described in more detail at https://dtp.cancer.gov/discovery_development/nci-60/default.htm.
Compounds with GIPRCNT values below 10 were considered active. Activity score was based on GIPRCNT using the following formula: […]
Score is 0 for GIPRCNT values of 100 or above, 50 for GIPRCNT values of 0, and 100 for GIPRCNT values of -100.
With `COc1ccc2c(c1)c(-c1nn3cc(-c4ccncc4)nc3s1)cn2C`, the growth was -3.79% (active).

With `CC(C)(C)c1cc(NC(=O)Nc2ccc(-c3cn4c5c(sc4n3)CCc3c[nH]cc3-5)cc2)no1`, the growth was 2.1% (active).

Regarding `CC(=C(c1ccc(OCCN(C)C)cc1)c1ccc(OCCN(C)C)cc1)c1ccc(Cl)cc1`, the growth was -36.1% (active).

With `O=C(Nc1cccc(C(F)(F)F)c1)N1CCN(c2cc(-c3cn(-c4ccccc4)nc3-c3cccc(O)c3)ccn2)CC1`, the growth is 27.6% (inactive).

For the compound `CC1=C(C)C(=O)C(Nc2cccc(C(=O)OC(C)(C)C)c2)=C(Cl)C1=O`, the growth was 16.3% (inactive).

Regarding `Brc1cccc(-c2cc(-c3ccc4c(c3)OC=CO4)[nH]n2)c1`, the growth is 27.6% (inactive).

Take `O=C(NCCNc1cc(-c2cn(-c3ccccc3)nc2-c2cccc(O)c2)ccn1)Nc1cc(C(F)(F)F)cc(C(F)(F)F)c1`: the growth was 81.3% (inactive).

Turning to `COC(=O)CCCNCCCn1ccc2cc(NCc3cccc(-c4ccccc4)c3C)ccc21`, the growth is -14.7% (active).

For `C#C[C@]1(O)CC[C@H]2[C@@H]3CC=C4c5sc(Nc6cccc(F)c6)nc5CC[C@]4(C)[C@H]3CC[C@@]21C`, the growth was 1.48% (active).

As for `CNc1sc(S(=O)(=O)NC)nc1S(=O)(=O)c1ccc(C)cc1`, the growth is 101% (inactive).

As to `C#C[C@]1(O)CC[C@H]2[C@@H]3CC=C4c5sc(N(C)c6ccccc6)nc5CC[C@]4(C)[C@H]3CC[C@@]21C`, the growth was 43.7% (inactive).

On to `O=C(Nc1ccc(Cl)c(C(F)(F)F)c1)Nc1ccc2c(ccn2C(=O)c2cccc(F)c2)c1`, for which the growth is 27.5% (inactive).

On to `Cc1cc2nc(C(Cl)Cl)nc(-c3ccc(S(=O)(=O)N(C)C)cc3)n2n1`, for which the growth was 11.8% (inactive).

Consider `CC1(C)CC[C@]23CC[C@]4(C)[C@H](CC[C@@H]5[C@@]6(C)CC[C@H](NCO)C(C)(C)[C@@H]6CC[C@]54C)[C@H]2[C@H]1OC3`, for which the growth is 3.69% (active).

Consider `O=C(/C=C/c1cccc(Br)c1)c1cccc(OCCCCOc2cccc(C(=O)/C=C/c3cccc(Br)c3)c2)c1`, for which the growth is 98.5% (inactive).

For `Cc1ccc(CSC2=C(Cl)CN(c3ccc(Cl)cc3)C2=O)cc1`, the growth was 74.1% (inactive).

Consider `Cc1ccc(C(=O)Nc2ccc(CNCCN3CCNCC3)c(C(F)(F)F)c2)cc1C#Cc1cnc2cccnn12`, for which the growth is -39.4% (active).

With `O=C(Nc1ccc(Cl)c(C(F)(F)F)c1)Nc1ccc2oc(=O)ccc2c1`, the growth was 45.6% (inactive).

Consider `COC(=O)CNC(=O)c1cccc(-c2cc(=O)c3c(OC)c(OC)c(OC)cc3o2)c1`, for which the growth was 85% (inactive).

As to `Oc1ccc(-c2nc3ccc(/C(=N\N=C\c4ccc(Cl)cc4)c4ccccc4)cc3[nH]2)cc1`, the growth was 62.1% (inactive).

In the case of `Clc1ccc(CSc2nnc(-c3ccc(Cl)cc3)n2-c2ccccc2)cc1`, the growth was 91.7% (inactive).

Regarding `Nc1nc(=O)n([C@H]2C[C@H](O)[C@@H](CO)O2)cc1C=O`, the growth was 107% (inactive).

In the case of `O=C1CSC(c2cn(-c3ccccc3)nc2-c2ccc(Cl)cc2)N1c1ccccc1` (stereo not given), the growth is 109% (inactive).

As for `O=C1C(SCc2ccccc2)=C(Cl)CN1c1ccccc1`, the growth was 18.5% (inactive).

As for `Cc1cc(NS(=O)(=O)c2ccc(NC(=O)CSc3nc4ccccc4c(=O)n3-c3ccccc3)cc2)no1`, the growth is 97.9% (inactive).

On to `CC(C)(O)c1cncc(-c2ccc3ncc(C#N)c(N4CCc5cc(F)c(Cl)cc54)c3c2)c1`, for which the growth is 11.8% (inactive).

On to `COC(=O)[C@@H](Cc1c[nH]c2ccccc12)NC(=O)CCCCOc1cc(O)c2c(=O)cc(-c3ccccc3)oc2c1`, for which the growth is 72.3% (inactive).

With `CCC(=C(c1ccc(OCCN2CCCCCC2)cc1)c1ccc(OCCN2CCCCCC2)cc1)c1ccc(Cl)cc1`, the growth was -5.89% (active).

Turning to `Cc1csc(/N=C(N)/N=C(\N)c2cccs2)n1`, the growth is 99% (inactive).

For the compound `COc1ccc(/C=N/NC(=O)CSc2nc(-c3cnccn3)cc(-c3cccs3)c2C#N)cc1OC`, the growth was 81.8% (inactive).

Turning to `O=S(=O)(Oc1ccc(-c2cn3ccoc3n2)cc1)C1CCCCC1`, the growth was 85.6% (inactive).

Turning to `Cc1[nH]c(C(=O)Nc2ccc(C(N)=O)cc2N2CCOC(C)C2)c(Cl)c1Cl` (stereo not given), the growth was 101% (inactive).

With `Cc1ccc(-c2cc3nc(C(Cl)Cl)nc(-c4ccc(S(=O)(=O)N(C)C)cc4)n3n2)cc1`, the growth was 68.7% (inactive).

Consider `CN(C)c1ccc(-c2cc(-c3c[nH]c4ccccc34)nc(N)c2C#N)cc1`, for which the growth was 9.16% (active).

On to `Brc1cc(-c2cc(-c3ccc4c(c3)OC=CO4)[nH]n2)cs1`, for which the growth was 60.9% (inactive).

Take `CCNC(=O)Oc1ccc(/C(=C(/C)c2ccc(OC)cc2)c2ccc(OCCN3CCCCCC3)cc2)cc1`: the growth was -20.7% (active).

In the case of `COc1cc(-c2nc(-c3ccccc3)[nH]c2-c2ccnc(NCCCNS(=O)(=O)c3cccc(F)c3)n2)ccc1F`, the growth was 77.1% (inactive).

On to `CCCNNC(=O)c1ccc(-c2ccc(NC(=O)CCCCCCC(=O)N[C@H](C(=O)N3C[C@H](O)C[C@H]3C(=O)N[C@@H](C)c3ccc(-c4scnc4C)cc3)C(C)(C)C)cc2)cc1`, for which the growth was 17.9% (inactive).

As for `Cn1cc(C2=C(c3coc4cc(Br)ccc34)C(=O)NC2=O)c2ccccc21`, the growth is 29.5% (inactive).

Consider `O=C(/C=C/C=C/c1csc(Br)n1)NO`, for which the growth is 60% (inactive).
